Where “and” joins values, the source holds several entries; their conditions need not be identical. Identical values can stand only once. Results filed as inconclusive are left out. The source holds several records for some structures; these can differ, active in one and inactive in another. Calls of active or inactive are those of the source. Rule for the calls, unless noted: active = hit-call score of the fitted dose curve at least 0.9, where 1 is the maximum; inactive = score below 0.9.
Tests used:
[1] = CCTE_Simmons_MITO_viability: CellTiter-Glo Viability Assessment for CCTE's HepG2 Seahorse XF Respirometric Screening Assay [post-hoc], Simmons Lab (AID 2284007; active = hit-call score of the fitted dose curve at least 0.9, where 1 is the maximum;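 for AC50: cells exposed to chemical for 90 min before the ATP read; actives lower ATP signal relative to DMSO baseline meaning reduced viability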)
Summary of the method: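 Luciferase-coupled ATP luminescence, single endpoint. HepG2, post-respirometry. Compound 125 nM–100 uM final, 7 conc., 90 min. n=3 biological, technical singles. DMSO vehicle/baseline; dichlone 10 nM–100 uM, 8 conc., as positive control.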

[2] = CCTE_Harrill_HTTr_Viability_MCF7: CCTE's 6-hour Cell Viability Assessment for the High-Throughput Transcriptomics (HTTr) Platform, in MCF-7 cells cultured in DMEM + 10% fetal bovine serum, Harrill Lab (AID 2284010)
Summary of the method: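 PI exclusion, high-content imaging; 8-pt dilution series, 6 h exposure; bidirectional fit vs DMSO (neg. ctrl/baseline); gain of signal = loss of membrane integrity.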

[3] = CCTE_Harrill_HTTr_Apoptosis_MCF7: CCTE's 6-hour Apoptosis Assessment for the High-Throughput Transcriptomics (HTTr) Platform, in MCF-7 cells cultured in DMEM + 10% fetal bovine serum, Harrill Lab (AID 2284011)
Summary of the method: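 Apoptosis in MCF-7 cells grown in DMEM with 10% fetal bovine serum was scored after a six hour exposure by high content imaging of caspase-3/7 activation (CellEvent Caspase 3/7 Green), with DMSO serving as negative control and baseline.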

[4] = CCTE_Harrill_HTTr_CellCount_MCF7: CCTE's Cell Proliferation Assessment for the High-Throughput Transcriptomics (HTTr) Platform, Harrill Lab (AID 2284012; active = hit-call score of the fitted dose curve at least 0.9, where 1 is the maximum;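 note: count of Hoechst-stained nuclei per well by high-content imaging in MCF-7 cells; cells exposed to compound for six hours; intended direction is loss of nuclei count meaning fewer cells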)
Summary of the method: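 Readout: Hoechst nuclear count by high-content imaging. MCF-7, 8-point dilution series, 6 h exposure. Bidirectional fit vs DMSO baseline.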

[5] = CCTE_Shafer_MEA_acute_spike_number: CCTE's Neural Acute Assay for Total Number of Spikes, Shafer Lab (AID 2284008);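 for AC50: curve fitted for decrease in spike count so AC50 reflects inhibitors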
Summary of the method: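 Using an adaptive detector set to 8x rms noise, spikes were counted in 40-min windows before and after compound addition (0.03-40 uM) to rat cortical networks at 37 C; the well-level change from baseline was analysed relative to DMSO.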

[6] = CCTE_Shafer_MEA_acute_firing_rate_mean: CCTE's Neural Acute Assay for Mean Firing Rate, Shafer Lab (AID 2284009);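 note: analyzed for loss of signal so actives lower firing rate relative to DMSO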
Summary of the method: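 Rat cortical neuron cultures matured to DIV 13 or 15, equilibrated 20 min at 37 C, then recorded 40 min for baseline. Compound (0.03-40 uM) added and a further 40 min recorded; percent change in mean firing rate calculated per well.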

[7] = CCTE_Shafer_MEA_acute_burst_number: CCTE's Neural Acute Assay for Single-Electrode Bursts, Shafer Lab (AID 2284013)
Summary of the method: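 Percent change in single-electrode burst number per well, from 40-min recordings taken before and after adding compound (0.03-40 uM) to primary rat cortical neurons on MEA plates at DIV 13 or 15, 37 C.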

[8] = CCTE_Shafer_MEA_acute_burst_duration_mean: CCTE's Neural Acute Assay for Mean Burst Duration, Shafer Lab (AID 2284014);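 note: hits are decreases in mean burst duration relative to DMSO controls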
Summary of the method: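 Rat cortical cultures, DIV 13/15; 40 min baseline, then 40 min with compound (0.03-40 uM), 37 C. Spikes: 300-5000 Hz band-pass, 8x rms threshold. Read-out: % change in mean single-electrode burst duration, DMSO-referenced, loss direction.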

[9] = CCTE_Shafer_MEA_acute_per_burst_spike_number_mean: CCTE's Neural Acute Assay for Average Number of Spikes Per Burst, Shafer Lab (AID 2284015);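 note: hits are decreases in mean spikes per burst versus baseline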
Summary of the method: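 Percent change in mean spikes per single-electrode burst is compared between a 40 min baseline and a 40 min recording with compound (0.03-40 uM). Cultures were rat cortical neurons on MEA plates at DIV 13 or 15, recorded at 37 C, with DMSO as the negative control.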

[10] = CCTE_Shafer_MEA_acute_interburst_interval_mean: CCTE's Neural Acute Assay for Mean Interburst Interval, Shafer Lab (AID 2284016);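 note: percent change of mean interburst interval versus each well's own pre-dose baseline; curves fitted for decrease in interburst interval relative to DMSO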
Summary of the method: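 Percent change in mean single-electrode interburst interval was calculated per well from 40 min recordings before and after compound (0.03-40 uM). Recordings were made at 37 C on rat cortical cultures at DIV 13 or 15, with spikes detected at 8x rms threshold.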

Measured: AC50

CCc1nn(C2CCCCC2)c2cc(C3(C#N)CCC(C(=O)O)CC3)ccc12 (centres undefined)
inactive: [1] | [2] | [3] | [4]

NC(=O)N(O)[C@@H]1C=C[C@H](Oc2cccc(Oc3ccc(F)cc3)c2)C1
active: [8] 18.5 µM | [9] 10 µM | [10] 2.69 µM
inactive: [1] | [5] | [6] | [2] | [3] | [4] | [7]

CCC(=C(c1ccc(O)cc1)c1ccc(OCCN(C)C)cc1)c1ccccc1
active: [3] 35.7 µM | [8] 23 µM | [9] 21 µM
inactive: [5] | [6] | [2] | [4] | [7] | [10]

CC[C@H](c1ccc(O)cc1)[C@@H](CC)c1ccc(O)cc1
inactive: [5] | [6] | [2] | [3] | [7] | [8] | [9] | [10]
active: [1] 12.6 µM

CCCCCCCC(=O)O
inactive: [2] | [3]

CC#C[C@]1(O)CC[C@H]2[C@@H]3CCC4=CC(=O)CCC4=C3[C@@H](c3ccc(N(C)C)cc3)C[C@@]21C
active: [5] 1.74 µM and 2.84 µM | [6] 1.74 µM and 2.84 µM | [7] 1.66 µM | [9] 32.9 µM | [10] 4.16 µM
inactive: [2] | [3] | [4] | [7] | [8] | [9] | [10]

CCCCCCCCCCCCN1CCCC1=O
inactive: [1] | [5] | [6] | [2] | [3] | [4] | [7] | [8] | [9] | [10]

Nc1cccc2c(N)cccc12
inactive: [1] | [2] | [3]

From PubChem BioAssay (EPA / NIEHS)
